# The list is not random: actives were taken first. Their share in the collection is about 21%.
# Pf growth 96h – Primary qHTS for delayed death inhibitors of the malarial parasite plastid, 96 hour incubation; 320,000 compounds, 6.9% hits; P. falciparum luciferase reporter growth, 96 h; Potency, µM (doses to about 28.7 µM), for the others: at the highest dose activity change, negative = inhibition, usual class: inhibitors; note: potency is the fitted concentration of half-maximal effect; % is set by controls: 0 for no effect and ±100 for the full control effect
#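 Infected RBCs, 2% Hct / 0.05% parasitemia final; luciferase-reporter P. falciparum; cpd 96 h, 37 C, 5% CO2; luciferase detection reagent; luminescence.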
# Shiga inhibitor – A qHTS for Small Molecule Inhibitors of Shiga Toxin. Vero cells, Shiga toxin protein synthesis inhibition reporter. inhibition, % at 38.7 µM. 290,000 compounds, 9.2% hits. AID 2315, 2010; in the data active = inhibition mostly above about 28%, no sharp cut-off; inactive = mostly below about 43%; note: 0% is about no effect
# Cycloheximide cs – Cycloheximide Counterscreen for Small Molecule Inhibitors of Shiga Toxin; max response, %; cell reporter, cycloheximide protein synthesis inhibition counterscreen; 300,000 compounds, 12% hits; in the data active = max response mostly above about 13%, no sharp cut-off; inactive = mostly below about 14%; note: read at 38.3 µM for the half of the compounds with a filed dose; 0% is about no effect
# HCV inhibitor – qHTS Assay for Inhibitors of Hepatitis C Virus (HCV); Huh7.5.1 HCVcc-Cre infection, luciferase reporter, 44 h; Potency, µM (series often up to 41.8 µM), for inactives: at the top dose activity change, negative = inhibition, actives largely listed as inhibitors; 340,000 compounds, 3.4% hits; AID 651820, 2012; note: potency is the fitted concentration of half-maximal effect; % is set by controls: 0 for no effect and ±100 for the full control effect
#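 Reporter virus HCVcc-Cre (~0.5 moi) infects cells exposed to compound; seeding density 1,000 cells/well with 4 h settling beforehand. Luminescence, 15 sec read, taken 44 h post-infection following a 15 min RT substrate incubation.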
# Pf growth 48h – Primary qHTS for delayed death inhibitors of the malarial parasite plastid, 48 hour incubation; Potency, µM (doses to about 28.7 µM), for inactives: top-dose activity change, negative = inhibition, usual class: inhibitors; P. falciparum luciferase growth in erythrocytes, 48 h; 310,000 compounds, 5.9% hits; note: potency is the fitted concentration of half-maximal effect; % is set by controls: 0 for no effect and ±100 for the full control effect
#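 Luciferase-expressing parasites in RBCs, 2% Hct / 0.1% parasitemia final; RPMI 1640 + 0.5% Albumax; 37 C, 5% CO2, one generation; luminescence read-out, lower signal = inhibition.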
# HCMV inh – qHTS Assay for inhibitors of the human cytomegalovirus (HCMV); HFF cells, HCMV-luciferase reporter, 72 h; active compounds read low; activity change, negative = inhibition, % at 57.5 µM; 410,000 compounds, 4.5% hits; AID 1259415, 2018; in the data active = activity change below about -60%; inconclusive = no clear call, values can overlap the other calls; inactive = above about -39%; note: % is set by controls: 0 for no effect and ±100 for the full control effect
#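 Cell-based, HFFs, 1000 cells/well, 16 h 37C; cpds in DMSO + HCMV-luc, MOI 1 PFU/cell; 72 h 37C; OneGlo luminescence after 5 min RT; norm. to buffer vs Salinomycin 10uM.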
# An asterisk follows results filed as active; ? = inconclusive; / = no result shown. Unless noted, calls come from the whole dose curve; as a rule, active = well fitted inhibition curve with a large enough effect; inconclusive = small, poorly fitted or top-dose-only effect, or another doubt; inactive = no such curve, though single readings can be large or run the other way.
SMILES,Pf growth 96h,Shiga inhibitor,Cycloheximide cs,HCV inhibitor,Pf growth 48h,HCMV inh
CCN(CC)c1ccc(NC(=O)c2ccccn2)cc1S(=O)(=O)Nc1ccccc1OC,10.4µM*,/,/,-29.5%,5.86µM*,-21.3
Cc1cccc(C)c1OC(=O)CSc1nnc(-c2cccs2)o1,/,/,/,/,/,-10.9
CC(C)CNc1cccc2c1S(=O)(=O)N[C@@H](Cc1ccccc1)CO2,/,/,/,/,/,-18.3
NC(=O)N/N=C/c1ccc2cccc(OCc3ccccc3)c2n1,-4.9%,19.7,1.5,-18.4%,2.0%,-4.9
N=c1c2ccccc2nnn1-c1cccc(C(F)(F)F)c1,?,19.7,24.7,17.7%,13.1µM*,-60.6*
O=C(c1ccc(Cn2cc(Cl)cn2)o1)N1CCN(Cc2ccc3c(c2)OCO3)CC1,13.1µM*,-29.5,-0.9,-11.3%,?,/
CC(C)(CNC(=O)CNC(=O)c1ccc(Cl)cc1Cl)N1CCOCC1,5.5%,/,/,17.5%,3.8%,-11.1
Cc1cc(Cl)ccc1NC(=O)CCS(=O)(=O)c1ccc2c(c1)CC(C)N2C(=O)C1CC1 (centres undefined),/,/,/,/,/,-65.1*
COc1ccc(S(=O)(=O)N2CCOCC2)cc1Br,-11.8%,-12.0,-2.0,10.8%,1.7%,-19.8
CCOc1cc(C2NC(=O)N(C)C(C)=C2C(=O)OC)cc(Br)c1O (centres undefined),4.8%,-6.5,-2.5,?,13.1µM*,99.4
CCOC(=O)N1CCC(NC(=O)CCS(=O)(=O)c2ccc3c(c2)CCN3C(=O)CC)CC1,5.6%,6.2,-0.9,-13.0%,-11.9%,-22.9
CN(c1ccccc1)S(=O)(=O)c1ccc(C(=O)NCc2ccco2)cc1,8.7%,/,/,-27.9%,8.9%,-18.7
O=C1CN(C(=O)COc2ccc(Cl)cc2Cl)c2ccccc2N1,40.0%,18.7,13.3,?,?,-8.2
Cc1ccc(C(=O)NNC(=O)Cc2nc3nc(C)cc(C)n3n2)cc1,35.8%,-5.5,-2.4,2.1%,26.6%,-22.3
Cc1nn(Cc2ccccc2)c(C)c1CCC(=O)O,/,34.4,10.7,13.4%,15.8%,62.8
CC(C)CN1CCN(CCCc2ccccc2)C(CCO)C1 (centres undefined),9.28µM*,-7.0,-3.0,-19.6%,?,18.2
Cc1cccc(N2CCN(S(=O)(=O)c3ccc4c(c3)CC(C)N4C(=O)C3CC3)CC2)c1C (centres undefined),?,-3.9,-6.6,?,?,-61.3*
O=C(CCN1C(=O)C2C3C=CC(C3)C2C1=O)N1CCN(c2ccccn2)CC1 (centres undefined),32.1%,-7.8,-2.5,-8.0%,-4.1%,-8.6
CC(C)NC(=S)N1CCC(Cc2ccccc2)CC1,14.7%,-16.8,8.5,-2.7%,-6.0%,-31.8
CCN(CC)CCNC(=O)c1ccc2c(c1)NC(=O)c1ccccc1S2,?,-4.4,1.1,?,?,2.2
O=S(=O)(c1ccc2nc(N3CCN(c4ccc(F)cc4)CC3)ccc2c1)N1CCCCC1,13.1µM*,-2.5,-1.1,16.4%,3.3%,-14.2
Cc1cc(OCc2cc(C(=O)N(C)Cc3ccccn3)no2)cc(C)c1Cl,33.6%,106.0*,92.1*,-24.4%,5.6%,87.4
CCOc1ccc(-c2nnc(SCc3nc4ccccc4[nH]3)n2N)cc1,/,82.0,42.2*,1.6%,?,-12.0
COc1ccc(S(=O)(=O)Nc2nc3ccccc3nc2Nc2cccc(C(=O)O)c2)cc1,-16.8%,-3.5,-2.2,17.8%,5.9%,6.5
Cc1onc(-c2c(F)cccc2Cl)c1C(=O)NC1CC1,21.3%,-10.4,-2.5,17.6%,12.8%,2.2
SMILES,Pf growth 96h,Shiga inhibitor,Cycloheximide cs,HCV inhibitor,Pf growth 48h,HCMV inh
CC(=O)Nc1ccc(S(=O)(=O)N2CCN=C2SCc2ccc(F)cc2)cc1,14.7µM*,-13.4,-1.2,?,?,-18.4
CCCOc1ccc(/C=N/NC(=O)c2ccc3c(c2)OCO3)c(OCCC)c1,?,24.4,0.9,-28.5%,5.86µM*,19.5
COc1ccc(NC(=O)c2cc(C(C)C)on2)cc1OC,35.4%,44.7*,43.6*,-16.2%,58.5%,34.1
CC[C@H](C)[C@H](NC(=O)[C@H](CCC(=O)O)NC(=O)[C@@H](N)CO)C(=O)N[C@@H](CCC(N)=O)C(=O)N[C@@H](CC(C)C)C(=O)N[C@@H](CCSC)C(=O)N[C@@H](Cc1cnc[nH]1)C(=O)N[C@@H](CC(N)=O)C(=O)N[C@@H](CC(C)C)C(=O)NCC(=O)N[C@@H](CCCCN)C(=O)N[C@@H](Cc1cnc[nH]1)C(=O)N[C@@H](CC(C)C)C(=O)N[C@@H](CC(N)=O)C(=O)N[C@@H](CO)C(=O)N[C@@H](CCSC)C(=O)N[C@@H](CCC(=O)O)C(=O)N[C@@H](CCCNC(=N)N)C(=O)N[C@H](C(=O)N[C@@H](CCC(=O)O)C(=O)N[C@@H](Cc1c[nH]c2ccccc12)C(=O)N[C@@H](CC(C)C)C(=O)N[C@@H](CCCNC(=N)N)C(=O)N[C@@H](CCCCN)C(=O)N[C@@H](CCCCN)C(=O)N[C@@H](CC(C)C)C(=O)N[C@@H](CCC(N)=O)C(=O)N[C@@H](CC(=O)O)C(=O)N[C@H](C(=O)N[C@@H](Cc1cnc[nH]1)C(=O)N[C@@H](CC(N)=O)C(=O)N[C@@H](Cc1ccccc1)C(=O)O)C(C)C)C(C)C,/,-4.9,-8.4,/,/,/
COc1ccc(-n2nnnc2SCC(=O)NC2CC2)cc1,8.9%,/,/,9.7%,-12.8%,6.6
COC(=O)CN(C)C(=O)c1ccccc1OC1CCN(S(C)(=O)=O)CC1,13.1µM*,10.2,5.6,21.9%,-35.7%,62.8
O=C(NCCO)c1cccc2c1C(=O)c1ccccc1-2,49.1%,17.2,8.7,16.5%,33.0%,-30.3
O=C(CN(C1CCCCC1)S(=O)(=O)c1ccccc1)NCc1ccco1,4.65µM*,7.0,9.6,-5.9%,-15.6%,21.6
Nc1ccn(Cc2cccc(F)c2)n1,?,10.7,-5.2,16.1%,12.1%,27.6
COc1ccccc1NC(=O)N(Cc1ccco1)Cc1cc2cc(C)cc(C)c2[nH]c1=O,?,8.7,-1.9,3.16µM*,?,-11.7
COC(=O)[C@@H](Cc1ccccc1)NC(=O)Cn1cc(C)c(=O)[nH]c1=O,/,/,/,21.3%,/,-6.7
CC1=CC(C)(C)Nc2ccc(OC(=O)CN3C(=O)CCC3=O)cc21,/,26.7,11.9,11.2µM*,10.4µM*,-94.1*
COc1cc2c(cc1NS(=O)(=O)c1cccc(C#N)c1)n(C)c(=O)n2C,/,/,/,/,/,10.2
CN(Cc1ccco1)S(=O)(=O)c1ccc2c(c1)CCN2C(=O)CCC(=O)O,13.1µM*,-16.7,-3.8,19.0%,-16.2%,-5.6
Cc1ccc(Cl)cc1NC(=O)c1cnn2c1NC(c1ccco1)CC2C(F)(F)F (centres undefined),?,-25.7,0.7,25.1µM*,/,?
COc1ccc(OC)c(CCNC(=O)c2cnn(-c3ccccc3)c2-n2cccc2)c1,/,/,/,/,/,-90.1*
FC(F)(F)c1ccc(-c2nnc(-c3cccnc3)o2)cc1,4.1%,-6.1,-2.5,4.8%,45.8%,1.8
N#Cc1ccccc1S(=O)c1ccccc1C(=O)Nc1ccccc1 (centres undefined),-13.6%,-8.3,-1.2,14.3%,8.2%,-36.2
